Laboratory results reported in PubChem BioAssay AID504339 (National Center for Advancing Translational Sciences (NCATS), 2011).
About 17,000 (4.4%) of roughly 390,000 compounds were called active. Another 8% or so got no clear call; they are omitted. This is one part of a sample in which actives are shown more often than they occur. Calls come from the whole dose curve; as a rule, active = well fitted inhibition curve with a large enough effect; inconclusive = small, poorly fitted or top-dose-only effect; inactive = no such curve, though single readings can be large or run the other way.

target: Lysine-specific demethylase 4A (Homo sapiens) (UniProt O75164); experiment: qHTS Assay for Inhibitors of JMJD2A-Tudor Domain; conditions: AlphaScreen JMJD2A-Tudor / H3K4me3 peptide binding; series mostly up to 114 µM; note: nearly all actives have a fitted effect of over 50% in size
Sequence (O75164 whole entry, looked up, the tested form may be a part): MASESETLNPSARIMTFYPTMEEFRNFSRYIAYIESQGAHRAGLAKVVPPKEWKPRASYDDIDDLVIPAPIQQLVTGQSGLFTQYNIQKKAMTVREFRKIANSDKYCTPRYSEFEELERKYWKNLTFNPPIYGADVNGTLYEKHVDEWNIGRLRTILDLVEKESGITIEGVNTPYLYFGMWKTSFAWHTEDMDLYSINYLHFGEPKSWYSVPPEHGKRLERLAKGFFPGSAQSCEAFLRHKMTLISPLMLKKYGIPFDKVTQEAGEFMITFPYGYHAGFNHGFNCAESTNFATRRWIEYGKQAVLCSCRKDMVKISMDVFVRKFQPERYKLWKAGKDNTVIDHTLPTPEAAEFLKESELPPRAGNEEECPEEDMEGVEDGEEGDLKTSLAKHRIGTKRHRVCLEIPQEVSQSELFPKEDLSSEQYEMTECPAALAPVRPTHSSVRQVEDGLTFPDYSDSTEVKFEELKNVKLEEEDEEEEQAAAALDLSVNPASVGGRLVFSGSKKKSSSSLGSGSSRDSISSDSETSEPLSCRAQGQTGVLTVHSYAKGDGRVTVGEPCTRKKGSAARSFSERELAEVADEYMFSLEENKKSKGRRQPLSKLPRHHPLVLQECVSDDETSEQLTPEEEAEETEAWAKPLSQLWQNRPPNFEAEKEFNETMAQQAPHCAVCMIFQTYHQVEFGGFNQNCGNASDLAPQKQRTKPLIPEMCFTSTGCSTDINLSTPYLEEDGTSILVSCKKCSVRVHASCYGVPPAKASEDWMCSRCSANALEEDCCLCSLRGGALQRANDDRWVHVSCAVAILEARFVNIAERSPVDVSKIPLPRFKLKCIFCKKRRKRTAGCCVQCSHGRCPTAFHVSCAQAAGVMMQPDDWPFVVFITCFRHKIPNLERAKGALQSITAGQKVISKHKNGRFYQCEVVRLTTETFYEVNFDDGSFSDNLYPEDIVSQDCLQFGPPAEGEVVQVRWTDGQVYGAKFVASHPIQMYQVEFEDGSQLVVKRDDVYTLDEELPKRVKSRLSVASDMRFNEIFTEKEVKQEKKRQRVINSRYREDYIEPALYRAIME
Excerpt: JMJD2A is a jumonji-domain-containing lysine demethylase that uses Fe(II) together with 2-OG to effect oxidative demethylation of histones. Methylation is one of many […] modification that affect epigenetic transcription. […] It is proposed that the functions of JmjD2A binding to the histones, is to maintain marks after they are installed and to spread the modifications by […], establishing a self-propagating cycle for rapid methylation over a large area of chromatin. […] Thus, small molecule targeting of the JMJD2A-tudor domain interaction with its target methylhistone mark is expected to enable sophisticated experiments probing the fine regulatory pathways leading to selective demethylation of a given methyllysine locus based on the methylation state of adjacent histone marks. A quantitative high throughput AlphaScreen has been developed to identify small molecule inhibitors based on a protocol published by NCGC and SGC [4].
Although AlphaScreen has significant advantages with its utility in a variety of epigenetic target assays, the primary screening data provided in this deposition should be used with caution due to the prevalence of screening artifacts. The top compound concentration tested was high (>100uM) in this assay, which increases number of actives and potential artifacts. An AlphaScreen counterscreen is highly recommended to be run against any putative actives to eliminate non-specific artifacts. Alternatively, one can use other AlphaScreen assays in PubChem to filter out promiscuous hits.
[1] Lee, J. et al. Distinct binding modes specify the recognition of methylated histone H3K4 and H4K20 by JMJD2A-tudor. Nat Struct Mol Biol. 15(1); 109-11. 2008. PMID: 18084306
[2] Yasgar, et al. Compound Management for Quantitative High-Throughput Screening. JALA. 2008 Apr;13(2):79-89. PMID: 18496600
[3] Inglese, et al. Quantitative high-throughput screening: a titration-based approach that efficiently identifies biological activities in large chemical libraries. Proc Natl Acad Sci. 1;103(31):11473-8. 2006. PMID: 16864780
[4] Quinn et al. A homogeneous method for investigation of methyl-dependent protein-protein interactions in epigenetics. Nucleic Acids Res., 38(2):e11. 2010. PMID: […]
[5] Baell,Holloway. New substructure filters for removal of pan assay interference compounds (PAINS) from screening libraries and for their exclusion in bioassays. J Med Chem. 53(7):2719-40. 2010. PMID: 20131845
NIH Molecular Libraries Probe Production Network [MLPCN]
NIH Chemical Genomics Center [NCGC]
Structural Genomics Consortium (SGC)
To each well of a 1,536w plate, 2ul of JMJD2A-Tudor (final 100nM) and 1ul biotinylated histone peptide methylated at Lys4 [b-H3(1-18)K4me3] (final 50nM) were added in 1x PBS buffer, pH 7.4, containing 0.01% Tween-20, using a nanoliter dispenser. Formation of a protein-peptide complex proceeded at room temperature for 30 min. A Kalypsys pin-tool transferred 23nl of library compound solution in DMSO to each well. Following a 30 min incubation of the protein-peptide complex with compounds at room temperature, a mixture of 40 µg/mL each streptavidin-coated donor and nickel chelate acceptor AlphaScreen beads (final 10 µg/mL) was added in a 1ul dispense for a final volume of 4ul, followed by a brief centrifugation (1000 rpm, 1 min). Plates were incubated protected from the light for 20 min at room temperature. Microplates were then read on an EnVision multilabel plate reader using the 1,536 plate HTS AlphaScreen aperture (excitation time 80 ms, measurement time 240 ms).
% is set by controls: 0 for no effect and ±100 for the full control effect; potency is the fitted concentration of half-maximal effect.

Potency, active:
C/C=C/c1ccc(OCCCCN2CCC(C)CC2)c(OC)c1 3.16 µM
O=S(=O)(O)c1cc2onnc2c2ccccc12 50.1 µM
Cc1ccc(S(=O)(=O)/N=S(\C)C(C)C)cc1 (stereo not given) 50.1 µM
Cc1ccc(C(=O)O)cc1-c1ccc(/C=C2\SC(=O)N(CC(=O)Nc3ccc4c(c3)OCO4)C2=O)o1 35.5 µM
O=C(Cc1nn[nH]n1)NCCC1=CCCCC1 50.1 µM
Cc1ccc(-n2c(N)c(C(=O)N3CCOCC3)sc2=S)c(C)c1 35.5 µM
O=C(Nc1nnc(C2=COCCO2)o1)c1ccc([N+](=O)[O-])s1 56.2 µM
O=C(CN1C(=O)C2C3C=CC(C3)C2C1=O)Nc1nc(-c2ccccn2)cs1 (stereo not given) 50.1 µM
CCOC(=O)C1CCN(c2csc3ccc(C)cc3c2=O)CC1 17.8 µM
COc1ccc(S(=O)(=O)NCC(c2ccc(N(C)C)cc2)N2CCc3ccccc32)cc1OC (stereo not given) 22.4 µM
O=C(COC(=O)c1ccc(F)cc1F)Nc1ncccn1 28.2 µM
COc1ccc(-c2nc(=N)sn2-c2ccccc2)cc1 5.62 µM
CC1CCCC(N2CCN(C(=O)c3ccc(F)cc3)CC2)C1 (stereo not given) 10 µM
Cc1cc(C)nc(N/N=C/c2c(CO)cnc(C)c2O)n1 89.1 µM
O=C(NCc1ccccn1)[C@]1(C(F)(F)F)C[C@H](CCc2ccccc2)CCCO1 39.8 µM
CC(Nc1ccc([N+](=O)[O-])cc1[N+](=O)[O-])c1ccccc1 (stereo not given) 12.6 µM
CCN(C(=O)CN1CCN(Cc2ccccc2)CC1)c1c(N)n(Cc2ccccc2)c(=O)[nH]c1=O 12.6 µM
O=C(c1cccnc1)N(c1cc2sc(=O)oc2c2ccccc12)S(=O)(=O)c1ccccc1 25.1 µM

Potency, inactive:
CCc1ccc(CN(Cc2ccco2)C(=O)COc2ccc(Cl)c(C)c2)cc1
COc1cc(/C=C/C(=O)Nc2ccc(OC)c(S(=O)(=O)N3CCOCC3)c2)ccc1OCC#N
NC(=O)C1CCN(C(=O)c2ccc3c(=O)n(Cc4cccc(Br)c4)c(=S)[nH]c3c2)CC1
CCOc1ccc(NC(=O)c2ncoc2-c2ccco2)cc1
COc1ccc(NC(=O)C2CCCN(S(=O)(=O)c3c(C)[nH]c(=O)[nH]c3=O)C2)c(OC)c1 (stereo not given)
COCCNCCOCCOc1cccc(OC)c1
Cc1cc(C(=O)O)ccc1[N+](=O)[O-]
Cc1ccc(S(=O)(=O)c2cn(Cc3ccccc3)c3cc(N4CCCC4)c(F)cc3c2=O)c(C)c1
CC(C)(C)NS(=O)(=O)c1ccc(NC(=O)NC2CCCCC2)cc1
O=C(CN1CCOCC1)Nc1cccc([N+](=O)[O-])c1
Cc1cccc(OCCCC(=O)Nc2sc3c(c2C(N)=O)CCC(C)C3)c1 (stereo not given)
COc1ccc(CCC(=O)NCCc2csc(-c3ccc(Cl)cc3)n2)cc1
Cc1ccccc1Nc1c([N+](=O)[O-])ccc2nonc12
CC(=O)c1sc(N/N=C/c2ccc(C(C)C)cc2)nc1C
Cc1ccc(CSc2oc(-c3cccs3)nc2S(=O)(=O)c2ccc(C)cc2)cc1
Cc1cc(-c2ccc(C)c(S(=O)(=O)N3c4ccccc4CC3C)c2)on1 (stereo not given)
COc1ccc(-c2nc(CN3CCN(c4ncccn4)CC3)c(C)o2)cc1C
CN(C(=O)CN1C(=O)/C(=C/c2ccc(Cl)cc2)SC1=S)C1CCS(=O)(=O)C1 (stereo not given)
Cc1ccc(NC(=O)NNC(=O)c2sccc2-n2cccc2)cc1
O=C(CCc1nc(CN2CCN(S(=O)(=O)c3ccc(Br)cc3)CC2)no1)N1CCCCC1
Cc1cc(C)n(-c2nc(C(F)(F)F)nc3ccccc23)n1
O=C(CCC1CCCN(C(=O)Cc2ccc(F)cc2)C1)N1CCN(c2ccccn2)CC1 (stereo not given)
Cc1cccc(NC(=O)CSc2nc(-c3ccco3)cc(C(F)(F)F)n2)c1C
Cc1ccc(CNC(=O)CCc2c(C)nc3c(c(C)nn3-c3ccccc3)c2C)cc1
CC/C=C/C(=O)N1CC2(CC(c3cccc(NC(=O)CC)c3)=NO2)C[C@H]1C(N)=O (stereo not given in full)
COc1cc(/C=C/C(=O)N2c3ccccc3Sc3ccc(C(F)(F)F)cc32)cc(OC)c1OC
C[n+]1ccc(/C=C/c2c[nH]c3ccccc23)cc1
CN1CCN(C(=O)c2ccc(-c3ccc(Br)cc3)o2)CC1
CN1C(=O)c2[nH]nc(-c3ccc(F)cc3)c2C1c1ccccn1 (stereo not given)
CCc1ccc(NC(=O)Cn2c(=O)n(CCC(=O)NCc3ccc4c(c3)OCO4)c(=O)c3ccccc32)cc1
O=C(CC1N=C2c3ccccc3N=C(SCc3ccc(F)cc3)N2C1=O)NCc1cccs1 (stereo not given)
O=C(Cc1ccc(Cl)cc1)NCC(c1cccs1)S(=O)(=O)c1ccc(Cl)cc1 (stereo not given)
COc1ccc(CNC(=O)CCc2c(C)nn(-c3ccc(N4CCCC4)nn3)c2C)cc1
O=C(CNc1ccc(F)cc1F)NC(=O)NCc1ccco1
Cc1cc(Nc2ccc(C(=O)N3CCCCC3)cc2)c2cccc(C)c2n1
CN(C)C(=O)c1nc2ccc(Cl)cn2c1CN1CCN(c2ncccn2)CC1
Cc1cccc(NC(=O)CSC(N)=O)c1C
Cc1ccccc1NC(=O)c1c(NC(=O)c2ccccc2F)sc2c1CCC(C)C2 (stereo not given)
CCCCN1C(=O)/C(=C/C=C2/C=Cc3ccccc3N2CC)SC1=S
CCC1(C)Cc2c(sc3[nH]c(=S)n(Cc4ccccc4)c(=O)c23)CO1 (stereo not given)
Cc1cccc2c(=O)cc(CSc3ccccc3NC(=O)C(C)C)[nH]c12
CCCN1CCN(CCCNC(=O)Cn2nc(CC)n3c(cc4occc43)c2=O)CC1
Cc1cc(C)c(C=NNc2nc3c([nH]2)c(=O)n(C)c(=O)n3C)c(C)c1
CCOC(=O)c1scc(-c2ccc(C)cc2)c1S(=O)(=O)Nc1cc(C)ccc1C
O=C(Cc1ccccc1)N/N=C/c1ccc(Cl)cc1Cl
CC(C)(C)C1CCc2c(sc(NC(=O)c3ccccc3F)c2C(=O)N2CCCCC2)C1 (stereo not given)
CCn1c(SCC(=O)NNC(=O)c2ccc(OC)cc2)nnc1C(C)C
CCCn1c2ccccc2c2cnn(CC(=O)NCCCOC(C)C)c(=O)c21
COC(=O)c1ccc(C(NC(=O)OCc2ccccc2)/C(C)=C/[C@@H](C)C(=O)NCc2ccc(OC)c(OC)c2)cc1 (stereo not given in full)
COc1cccc(NC(=O)c2nn(C34CC5CC(CC(C5)C3)C4)cc2[N+](=O)[O-])c1
O=C(NCCc1ccc(Cl)cc1)c1ccc2c(c1)N(Cc1ccc(F)cc1)C(=O)CS2
CCO/C=C1\C(=O)N(c2ccc(OCC)cc2)C(=O)c2ccccc21
Cn1c(SCc2ccc(F)cc2)nnc1-c1ccncc1
Cc1cccc(NC(=O)CSc2nnc(CNC(=O)c3cccc(C)c3)n2-c2ccccc2)c1
Cc1ccc(-c2nc(Cn3c(=O)cc(-c4ccccc4)c4c(C)nn(C)c43)c(C)o2)cc1
Cc1cc(NC(=O)c2ccc(-c3ccc(Cl)cc3)o2)cc(-c2nc3ncccc3o2)c1O
COc1ccc2c(c1)c(=O)c(S(=O)(=O)c1ccc(F)cc1)cn2CC(=O)Nc1ccc(C)cc1C
C=CCNC(=O)c1ccc2nc(-c3ccco3)c(-c3ccco3)nc2c1
COc1cccc(CNC(=O)c2ccc3c(c2)N(Cc2ccc(C(F)(F)F)cc2)C(=O)c2ccccc2S3)c1OC
Cc1c(Cl)cccc1NC(=O)CCS(=O)(=O)c1ccc2c(c1)oc(=O)n2C
O=C(NCCCO)C(=O)Nc1c2c(nn1-c1ccccc1)CSC2
O=C(Nc1nonc1-c1ccc(Cl)cc1)c1ccco1
COc1ccc(S(=O)(=O)c2c(Nc3ccc(C)cc3)sc(C(=O)c3ccc(C)cc3)c2N)cc1
N#C/C(=C(\O)C(F)(F)F)c1nnc2n1CCCCC2
O=C(CNS(=O)(=O)c1cccs1)N1CCN(c2ccccc2Cl)CC1
COc1cc(OC)c(OC)cc1/C=C/c1nc2cc3ccccc3cc2c(=O)n1-c1ccc(F)c(Cl)c1
O=S(=O)(Nc1cc(Cl)ccc1N1CCOCC1)c1ccccc1Cl
COc1ccc(/C=C2/C(=O)OCc3cc(OC)c(OC)cc32)c(OC)c1
Cc1ccc(OCCSc2nc3ccc(NC(=O)COc4ccc(C)cc4)cc3s2)cc1
O=C(CN1C(=O)/C(=C\c2ccc(C(F)(F)F)cc2)Sc2ccccc21)NCc1ccco1
O=C(NC1CCN(C(=S)Nc2ccc(Cl)cc2)CC1)C1CCCCC1
CN(CC(=O)NCCc1ccc(F)cc1)CC(=O)Nc1ccc(F)c(F)c1F
Cc1cccc(C)c1-n1ncc(C(=O)NCCCN2CCCCC2)c1C1CCN(C(=O)OC(C)(C)C)CC1
COc1ccc(CN2CCc3nc(Nc4ccccc4)ncc3C2)c(OC)c1OC
COc1ccc2ncc3c(-c4ccc(C)c(C)c4)nn(CC(=O)NC4CCCC4)c3c2c1
COc1ccc(-c2cc(-c3ccc(F)cc3)nc3c2COc2ccccc2-3)cc1
COc1ccc(C2/C=C\CN(Cc3ccco3)C(C)C(=O)N2Cc2ccc(F)cc2)cc1 (stereo not given)
CCC(=O)Nc1ccccc1-c1nc2ccccc2n(CC(=O)Nc2ccc(C)c(C)c2)c1=O
Oc1ccc(-n2nnnc2SCc2c(F)cccc2Cl)cc1
O=C(COC(=O)c1ccc(O)cc1)Nc1nccs1
CC(C)c1ccc(OCC(O)Cn2cnc3ccccc32)cc1 (stereo not given)

Activity change, negative = inhibition, inactive:
Cc1ccc2[nH]c(=O)c(-c3nc4c(C)cccn4c3NCc3ccco3)cc2c1 -23.3% [at 11.4 µM]
